Laboratory results from the supplement of paper PMC6555819.

System: PPARg:RXRa (NR concentration 180 nM, RXRa partner concentration 90 nM)
Assay: PBM binding z-score (relative to random genomic background probes); higher = stronger binding; sequences stand for … in GC…GCGATTGACAGCGTAGAATGAAGG
Procedure, shortened: (§1)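 Random background probes are the reference for binding z-scores. These scores derive from regression-normalized fluorescence on custom Agilent 4×180K protein-binding microarrays incubated 1 h with ligand-free nuclear receptor dimers. Binding was detected with antibodies against each partner (one per run).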

Row | Sequence | PBM binding z-score
1 | CCTACTGGGCCATTCAGAGGTCAGTGATCATATG | 1.47
2 | CCTCGGAGGACAACAGGAGGTTAGAGCTGCCAGA | 0.177
3 | TGAATCAGGTTAAAGATCAGGGAACGTGGCGTCG | 4.92
4 | CGTCCATGGTCAGCAGGTCAGTGAAAGCGACGTG | -0.0482
5 | GCGACTGGGGCCAAGCAGGTTACCATAAGGTTGG | 0.164
6 | CTGGAAAGGTCGGTTGAGGTGAGTATACGGATAA | 0.576
7 | TCATATAGGTAAAGGTCAAAGTCGAACGATATGA | 7.64
8 | ACAGACAGGTGATGGAGGTAACTCAGGCTATCAT | 0.789
9 | TTACCAAGGTGAGCTGAGGACGTTGATCCAACTC | -0.0163
10 | TCTAGTTGGTCAAAGGTCACACACTCGAAATGCG | 11.6
11 | ACTAGCAGGCCAAGGGTAACTCAAGATTAGTCCG | 3.38
12 | CGTCCCAGGTCAAAGGTCAGTGAAGAGATGACGG | 10.8
13 | GCGACTAGGGCAAAGCAGGTTACCATAAGGTTGG | 1.63
14 | ATCTCTAGGCAACCAAGTTCAGTGAATGCCGAAC | 0.114
15 | GCATATAGGAAATACAAGGTGAAAGTCCGATTGT | 0.752
16 | ATCTCTAGGTAACCAAGTTCAGTTAATGCCGAAC | 0.806
17 | GCGACTGGGGCAAAGCAGGGTACCATAAGGTTGG | 0.93
18 | CTACCAAGGTGAACAAGGTTGTTGATTACTATTC | 0.7
19 | CCTGCTAGGTCAATTGTCAGCTAAAGCAGCTCGC | 1.83
20 | GCTCGGAGGACAAGGTCATAGCTTTGTCCGTAGA | 2.43

Row | Sequence | PBM binding z-score
21 | ACTCGGAGGAAAAAGGTCAGAGCTACGCCAGTGA | 2.6
22 | TCTCGGAGGACACGAAGGTCAGAGCGTTCCAGAG | 0.373
23 | GGAACGATGGCAAAGTTGATAGCATCTGTCGACG | 1.79
24 | CCTATTAGTTGACCATAAGGGCAACCAAAGCTCG | 0.604
25 | TCATATAGGTAAATGCTAGCTGAAAGTCCGATCT | 0.413
26 | GCTAGCAGGCCATTTGGGTCACTCATTGACGGGC | 0.357
27 | GGAACGGGGGCAAAGTTGATAGCATCTGTCGACG | 9.31
28 | TTACCAAGGTGAGCTGAGGTCGTTGGTCCAACTC | -0.467
29 | CCTTGGAGGACAGAAGGTCAGAGCTGTCCGCTTT | 0.715
30 | CGATCTAGGTCAGAACAGGACAGTGAAGGATGAT | 4.82
31 | TAGCCTAGGTCATGCGCGCCAGTATAGTGTCGGC | 2.68
32 | GCTGCTAGGTCAGCTTGGTCAGCTAACGGGTACG | 0.479
33 | ACTATTAGTTTAGACGAGGGCAACCGATAGGTTG | 0.651
34 | TCTTGTAGATCAGCAGGAGGTTAAGAAAGATCGA | -0.21
35 | GCTAGCAGGCCATTGGGGTCACTCAATGACGGGC | 1.95
36 | ACAGACAGGTGAAGAAGGTAACTCAGGCTATCAT | 0.796
37 | TCTTGTAGATCACAGGTTAAGAAAGCCGAAGCCT | 2.74
38 | CCTAGTTGGTCAAGGTCACACACGCTATAGGTAC | 3.35
39 | TAGCCTAGGTCATTCAGGGTCCAGTATAGAAAGC | 1.99
40 | CAAACTAGGTCAGGAGGTCAAAGTCCGCTTCCCG | 8.99

System: PPARg:RXRa 270nM:90nM, anti-RXR (NR concentration 270 nM, RXRa partner concentration 90 nM)
Assay: as above
Procedure, shortened: as §1

Row | Sequence | PBM binding z-score
41 | CCTACTGGGCCATTCAGAGGTCAGTGATCATATG | 1.99
42 | CCTCGGAGGACAACAGGAGGTTAGAGCTGCCAGA | -0.821
43 | TGAATCAGGTTAAAGATCAGGGAACGTGGCGTCG | 5.85
44 | CGTCCATGGTCAGCAGGTCAGTGAAAGCGACGTG | -0.0239
45 | GCGACTGGGGCCAAGCAGGTTACCATAAGGTTGG | -0.27
46 | CTGGAAAGGTCGGTTGAGGTGAGTATACGGATAA | 0.975
47 | TCATATAGGTAAAGGTCAAAGTCGAACGATATGA | 6.9
48 | ACAGACAGGTGATGGAGGTAACTCAGGCTATCAT | -0.241
49 | TTACCAAGGTGAGCTGAGGACGTTGATCCAACTC | -0.267
50 | TCTAGTTGGTCAAAGGTCACACACTCGAAATGCG | 10
51 | ACTAGCAGGCCAAGGGTAACTCAAGATTAGTCCG | 4.86
52 | CGTCCCAGGTCAAAGGTCAGTGAAGAGATGACGG | 9.06
53 | GCGACTAGGGCAAAGCAGGTTACCATAAGGTTGG | 1.77
54 | ATCTCTAGGCAACCAAGTTCAGTGAATGCCGAAC | 0.0403
55 | GCATATAGGAAATACAAGGTGAAAGTCCGATTGT | 0.734
56 | ATCTCTAGGTAACCAAGTTCAGTTAATGCCGAAC | 1.1
57 | GCGACTGGGGCAAAGCAGGGTACCATAAGGTTGG | 0.904
58 | CTACCAAGGTGAACAAGGTTGTTGATTACTATTC | 0.746
59 | CCTGCTAGGTCAATTGTCAGCTAAAGCAGCTCGC | 2.46
60 | GCTCGGAGGACAAGGTCATAGCTTTGTCCGTAGA | 3.37

Row | Sequence | PBM binding z-score
61 | ACTCGGAGGAAAAAGGTCAGAGCTACGCCAGTGA | 3.2
62 | TCTCGGAGGACACGAAGGTCAGAGCGTTCCAGAG | 1.63
63 | GGAACGATGGCAAAGTTGATAGCATCTGTCGACG | 3.3
64 | CCTATTAGTTGACCATAAGGGCAACCAAAGCTCG | 0.461
65 | TCATATAGGTAAATGCTAGCTGAAAGTCCGATCT | 1.96
66 | GCTAGCAGGCCATTTGGGTCACTCATTGACGGGC | 0.27
67 | GGAACGGGGGCAAAGTTGATAGCATCTGTCGACG | 8.52
68 | TTACCAAGGTGAGCTGAGGTCGTTGGTCCAACTC | 0.63
69 | CCTTGGAGGACAGAAGGTCAGAGCTGTCCGCTTT | 2.34
70 | CGATCTAGGTCAGAACAGGACAGTGAAGGATGAT | 3.88
71 | TAGCCTAGGTCATGCGCGCCAGTATAGTGTCGGC | 2.89
72 | GCTGCTAGGTCAGCTTGGTCAGCTAACGGGTACG | 0.718
73 | ACTATTAGTTTAGACGAGGGCAACCGATAGGTTG | 0.246
74 | TCTTGTAGATCAGCAGGAGGTTAAGAAAGATCGA | 1.36
75 | GCTAGCAGGCCATTGGGGTCACTCAATGACGGGC | 3.1
76 | ACAGACAGGTGAAGAAGGTAACTCAGGCTATCAT | 0.34
77 | TCTTGTAGATCACAGGTTAAGAAAGCCGAAGCCT | 4.44
78 | CCTAGTTGGTCAAGGTCACACACGCTATAGGTAC | 3.96
79 | TAGCCTAGGTCATTCAGGGTCCAGTATAGAAAGC | 2.11
80 | CAAACTAGGTCAGGAGGTCAAAGTCCGCTTCCCG | 7.3
